# Laboratory results as given in PubChem BioAssay (NCI).
# About 83,000 compounds went through this panel and 20% of them were active in at least one assay; those are over-represented in the sample as a whole.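 Single-concentration screen, 48 h exposure, 96-well plates. Endpoint: percent growth. Below 10 = active.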 Unmarked numbers belong to inactive results. Activity calls are given as the source filed them.
# System: HL-60(TB) leukemia
# Experiment: NCI-60 one-dose screen, 48 h (100 = growth as untreated, 0 = no growth, -100 = all killed)
# Settings: 10 µM unless noted
row,Structure (SMILES),growth
1,COc1cnc2c(c1)C(=O)c1c-2n(CCCN2CCC(O)CC2)c(=O)c2cc(F)ccc12,-8.3% (active)
2,N#Cc1ccc(N2Cc3cc(Cl)ccc3OC3=C2C(=O)N(Cc2ccc(F)cc2)C3=O)cc1,-57.9% (active)
3,COc1nc2ccc(C)cc2cc1-c1nc2c(cnn2-c2ccccc2)c(=O)[nH]1,50.1%
4,O=C(NNc1nc(Cl)nc(N2CCN(C(c3ccccc3)c3ccccc3)CC2)n1)c1ccccc1,-22.5% (active)
5,CC[C@H](Nc1nc(N)nc(C)c1C#N)c1nc2cccc(CN(C)c3ncc(C(=O)NO)cn3)c2c(=O)n1-c1ccccc1,0.763% (active)
6,CCN(CC)/C([O-])=c1\cccc\c1=C1\N=C(c2ccccc2)N=C1[n+]1ccc(-c2ccccc2)cc1,92.2%
7,CCOC(=O)OCC(=O)[C@@]1(O)CC[C@H]2[C@@H]3CCC4=CC(=O)CC[C@]4(C)[C@H]3[C@@H](O)C[C@@]21C,108%
8,OC(c1cc(C23CC4CC(CC(C4)C2)C3)nc2c(Cl)cc(Cl)cc12)C1CCCCN1 (centres undefined),-47.7% (active)
9,COc1cc(Cn2cc(F)c(=O)[nH]c2=O)cc(OC)c1,104% [50 µM]
10,CC(C)/C=C/CC[C@](C)(O)[C@H]1CC[C@]2(C)[C@@H]1CC[C@@H]1[C@@]3(C)C/C(=C/c4cccc(C(F)(F)F)c4)C(=O)C(C)(C)[C@@H]3CC[C@]12C,92.9%
11,CN(C)CCCNc1nc2ccccc2c2c(=O)c3cc(F)ccc3sc12,-43.5% (active)
12,COc1ccc(-c2cc(-c3nnc(SCC(=O)Nc4ccc(/C(C)=N\O)cc4)o3)c3ccccc3n2)cc1,104%
13,C[C@]1(CO)C[C@@H](O)C[C@]2(C)[C@@H]1CC[C@@]13C[C@@H]4[C@@H](C[C@H]12)[C@]4(C)C3,103%
14,O=C1CCN2C(=O)Nc3ccccc3C2C1 (centres undefined),94.5%
15,COc1ccc(-c2cc(-c3ccc(Nc4nc(Nc5ccc(Cl)cc5)nc(Nc5ccc(Cl)cc5)n4)cc3)no2)cc1,-43.5% (active)
16,N#Cc1ccc(C(=O)CSc2nccc(Nc3ccc(C(=O)O)cc3)n2)cc1,99.5%
17,CC1CN(S(=O)(=O)c2oc(-c3ccc(Cl)cc3)nc2C#N)CC(C)O1 (centres undefined),23.4%

row,Structure (SMILES),growth
1,C#CCOc1cccc(Nc2ncnc3c2ncn3C2CCN(C(=O)CCl)C2)c1 (centres undefined),-56.3% (active)
2,C[n+]1cc2cc3c(cc2c2ccccc21)OCO3,87.5%
3,CCOC(=O)/C=C(/C)Sc1cc(O)c2ccccc2c1O,20.5%
4,COc1ccc(-c2ccc(-c3ccc(C(=N)N)s3)s2)cc1Cl,-41.8% (active)
5,CCOc1nc(-c2ccccc2)cc2c(O)c(C(=O)NN)[nH]c(=O)c12,151%
6,COc1cc2cc(c1Cl)N(C)C(=O)C[C@H](OC(=O)[C@H](C)N(C)C(=O)CCS)C[C@]1(C)O[C@H]1[C@H](C)[C@@H]1C[C@@](O)(NC(=O)O1)[C@H](OC)/C=C/C=C(\C)C2,-28% (active)
7,CS(=O)(=O)Nc1cccc(-c2cc(-c3ccccc3Cl)c(C#N)c(N)n2)c1,8.6% (active)
8,O=C1c2cc(S(=O)(=O)O)ccc2C(=O)c2c1cccc2[N+](=O)[O-],101%
9,CCCCCCCCCCCCCCCCOC(=O)c1c(C)[nH]c(/C=C2\N=C(c3ccc[nH]3)C=C2OC)c1C,62.2%
10,CC1(C)OCC(COC(c2ccccc2)(c2ccccc2)c2ccccc2)O1 (centres undefined),99.9%
11,Cc1ccccc1Nc1nc2nonc2nc1Nc1cccc(C)c1C,69.8%
12,Cc1ccc(C)c(COc2cc(NC(=O)c3ccc4c(c3)OCO4)ccc2N(C)S(C)(=O)=O)c1,-5.51% (active)
13,COc1ccc2nc3cc(Cl)ccc3c(NCCCNCCC(C)O)c2c1 (centres undefined),-38.1% (active)
14,Cc1c(Cn2cc(COc3ccc(Br)cc3)nn2)c(C)c(Cn2cc(COc3ccc(Br)cc3)nn2)c(C)c1Cn1cc(COc2ccc(Br)cc2)nn1,89.8%
15,CNCCCn1c2c(c3ccc(Cl)cc3c1=O)C(=O)c1cc(OC)cnc1-2,-26.3% (active)
16,CSc1nc(Nc2cccc(NC(=O)/C(C#N)=C/c3c(Cl)cccc3Cl)c2)c(C#N)c(-c2cccc([N+](=O)[O-])c2)n1,58.3%
17,OC(c1cc2cc(Br)ccc2c2cc(Br)ccc12)C1CCCCN1 (centres undefined),-61.8% (active)
